The results in this text go back to the supplement of paper PMC11732987, “Enantioselective OTUD7B fragment discovery through chemoproteomics screening and high-throughput optimisation” (Communications Chemistry, 2025).

Unmarked numbers belong to inactive results.

What all share (test): log2 ratio of Biotin-Ahx-Ub-VS probe labelling (fragment/DMSO); higher = less target engagement (more negative = stronger competition), active = hit call of the paper (q ≤ 0.05, log2 ratio ≤ -1)
Settings in all cases: compound concentration: 200 uM; treatment time: 3 h

Experiment [1] addresses T1, OTUD6B (UniProt Q8N6M0).
T1 sequence (whole entry): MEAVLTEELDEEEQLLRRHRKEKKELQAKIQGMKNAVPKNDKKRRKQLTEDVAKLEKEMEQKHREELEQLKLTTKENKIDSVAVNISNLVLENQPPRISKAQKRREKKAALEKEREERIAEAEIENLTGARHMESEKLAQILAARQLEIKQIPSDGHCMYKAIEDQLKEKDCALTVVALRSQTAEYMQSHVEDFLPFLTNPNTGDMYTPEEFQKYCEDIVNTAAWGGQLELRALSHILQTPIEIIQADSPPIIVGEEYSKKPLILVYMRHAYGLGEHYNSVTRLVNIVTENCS
The essentials:
(§1)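 Triplicate samples of HEK293T lysate, 495 µg each, received fragment at 200 µM or vehicle for 3 h, followed by Biotin-Ahx-Ub-VS (0.5 µM final) for 1 h. After NeutrAvidin enrichment of labelled DUBs and LysC/trypsin digestion, peptides were run by diaPASEF LC-MS/MS. The values are average log2 fragment/vehicle ratios from global-median-normalised Spectronaut label-free quantities, tested by unpaired t-test on proteins having ≥2 unique peptides.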

Experiment [2] addresses T2, OTUD7B (UniProt Q6GQQ9).
T2 sequence (whole entry): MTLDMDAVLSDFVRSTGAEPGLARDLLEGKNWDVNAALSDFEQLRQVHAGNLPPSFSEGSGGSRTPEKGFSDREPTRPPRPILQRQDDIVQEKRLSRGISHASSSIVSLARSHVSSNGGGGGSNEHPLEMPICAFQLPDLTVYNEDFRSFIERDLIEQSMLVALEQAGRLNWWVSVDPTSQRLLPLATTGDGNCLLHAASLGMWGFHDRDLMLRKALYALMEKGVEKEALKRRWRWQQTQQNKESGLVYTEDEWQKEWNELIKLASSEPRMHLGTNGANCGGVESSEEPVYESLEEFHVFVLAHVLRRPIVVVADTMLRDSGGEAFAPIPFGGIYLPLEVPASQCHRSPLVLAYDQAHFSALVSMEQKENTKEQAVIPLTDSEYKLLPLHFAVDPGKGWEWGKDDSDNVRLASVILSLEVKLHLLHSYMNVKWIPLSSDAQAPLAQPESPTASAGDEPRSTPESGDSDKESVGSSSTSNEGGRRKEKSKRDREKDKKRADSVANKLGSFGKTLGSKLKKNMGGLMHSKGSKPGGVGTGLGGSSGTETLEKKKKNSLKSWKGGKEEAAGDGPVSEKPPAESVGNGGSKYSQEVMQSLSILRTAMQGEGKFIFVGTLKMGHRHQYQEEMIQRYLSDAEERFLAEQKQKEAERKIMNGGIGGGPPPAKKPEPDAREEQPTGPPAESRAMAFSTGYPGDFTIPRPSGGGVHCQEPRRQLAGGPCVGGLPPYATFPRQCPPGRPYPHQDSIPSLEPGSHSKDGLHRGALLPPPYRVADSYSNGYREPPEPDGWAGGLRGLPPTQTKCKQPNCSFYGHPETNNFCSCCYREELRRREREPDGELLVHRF
The essentials: as §1

For experiment [3], the target named is PRPF8 (UniProt Q6P2Q9). In outline:
as §1

For experiment [4], the target named is T3, PSMD7 (UniProt P51665).
T3 sequence (whole entry): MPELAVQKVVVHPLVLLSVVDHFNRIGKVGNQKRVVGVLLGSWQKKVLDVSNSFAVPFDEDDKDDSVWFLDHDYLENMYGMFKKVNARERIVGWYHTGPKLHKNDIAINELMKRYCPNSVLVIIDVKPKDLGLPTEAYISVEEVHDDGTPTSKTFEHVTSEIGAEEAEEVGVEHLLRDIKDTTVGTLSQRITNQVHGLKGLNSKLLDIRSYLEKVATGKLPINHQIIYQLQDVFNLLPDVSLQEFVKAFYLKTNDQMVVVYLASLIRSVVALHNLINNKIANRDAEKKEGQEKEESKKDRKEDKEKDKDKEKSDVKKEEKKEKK
In outline:
as §1

Experiment [5] has as its target UCHL1 (UniProt P09936). The essentials: as §1
Experiment [6] deals with T4, UCHL3 (UniProt P15374).
T4 sequence (whole entry): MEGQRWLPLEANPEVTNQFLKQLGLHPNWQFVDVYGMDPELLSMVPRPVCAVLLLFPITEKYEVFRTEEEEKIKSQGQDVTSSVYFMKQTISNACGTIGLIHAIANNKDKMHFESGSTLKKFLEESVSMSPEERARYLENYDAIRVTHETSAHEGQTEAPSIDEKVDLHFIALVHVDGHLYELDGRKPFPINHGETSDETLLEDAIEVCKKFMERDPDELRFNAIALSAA
The essentials: as §1

Experiment [7] concerns the target T5, UCHL5 (UniProt Q9Y5K5).
T5 sequence (whole entry): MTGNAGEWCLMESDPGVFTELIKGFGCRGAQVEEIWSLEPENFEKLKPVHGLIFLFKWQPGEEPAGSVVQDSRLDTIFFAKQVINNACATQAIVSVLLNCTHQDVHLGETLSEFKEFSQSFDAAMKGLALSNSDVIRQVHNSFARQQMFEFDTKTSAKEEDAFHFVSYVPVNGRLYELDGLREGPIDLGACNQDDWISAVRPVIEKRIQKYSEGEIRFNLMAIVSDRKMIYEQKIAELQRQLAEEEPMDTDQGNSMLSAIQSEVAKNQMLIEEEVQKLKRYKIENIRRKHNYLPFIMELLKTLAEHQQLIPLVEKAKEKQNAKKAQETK
In outline: as §1

The target of experiment [8] is USP10 (UniProt Q14694). The essentials:
as §1

The target of experiment [9] is T6, USP15 (UniProt Q9Y4E8).
T6 sequence (whole entry): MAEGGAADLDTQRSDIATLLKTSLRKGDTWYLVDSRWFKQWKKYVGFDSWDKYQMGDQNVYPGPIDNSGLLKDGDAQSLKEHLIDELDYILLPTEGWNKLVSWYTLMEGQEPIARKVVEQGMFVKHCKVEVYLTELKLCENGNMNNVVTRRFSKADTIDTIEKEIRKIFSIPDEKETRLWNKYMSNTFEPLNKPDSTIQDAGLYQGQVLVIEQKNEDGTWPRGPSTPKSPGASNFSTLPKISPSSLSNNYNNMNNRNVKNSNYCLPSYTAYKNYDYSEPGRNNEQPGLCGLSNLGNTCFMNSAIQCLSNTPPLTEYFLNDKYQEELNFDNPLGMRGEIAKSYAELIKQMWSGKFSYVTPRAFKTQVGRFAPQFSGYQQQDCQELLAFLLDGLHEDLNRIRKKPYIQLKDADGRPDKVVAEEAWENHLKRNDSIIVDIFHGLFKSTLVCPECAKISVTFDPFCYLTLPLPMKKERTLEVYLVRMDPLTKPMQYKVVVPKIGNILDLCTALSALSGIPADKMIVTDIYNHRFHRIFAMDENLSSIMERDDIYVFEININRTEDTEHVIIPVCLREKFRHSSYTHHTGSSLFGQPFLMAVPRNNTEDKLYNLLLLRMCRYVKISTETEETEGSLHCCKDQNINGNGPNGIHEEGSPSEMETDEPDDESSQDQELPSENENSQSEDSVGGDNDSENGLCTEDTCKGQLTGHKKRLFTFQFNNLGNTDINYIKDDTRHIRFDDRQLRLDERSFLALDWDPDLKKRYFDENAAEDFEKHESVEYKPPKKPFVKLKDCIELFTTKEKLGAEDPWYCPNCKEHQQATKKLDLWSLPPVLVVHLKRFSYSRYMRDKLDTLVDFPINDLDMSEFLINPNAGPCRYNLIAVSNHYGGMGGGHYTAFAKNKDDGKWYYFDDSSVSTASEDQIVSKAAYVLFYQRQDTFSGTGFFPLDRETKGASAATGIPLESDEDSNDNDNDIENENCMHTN
In outline:
as §1

The target in experiment [10] is USP16 (UniProt Q9Y5T5). The essentials:
as §1

Chain of USP10 (Q14694 whole entry): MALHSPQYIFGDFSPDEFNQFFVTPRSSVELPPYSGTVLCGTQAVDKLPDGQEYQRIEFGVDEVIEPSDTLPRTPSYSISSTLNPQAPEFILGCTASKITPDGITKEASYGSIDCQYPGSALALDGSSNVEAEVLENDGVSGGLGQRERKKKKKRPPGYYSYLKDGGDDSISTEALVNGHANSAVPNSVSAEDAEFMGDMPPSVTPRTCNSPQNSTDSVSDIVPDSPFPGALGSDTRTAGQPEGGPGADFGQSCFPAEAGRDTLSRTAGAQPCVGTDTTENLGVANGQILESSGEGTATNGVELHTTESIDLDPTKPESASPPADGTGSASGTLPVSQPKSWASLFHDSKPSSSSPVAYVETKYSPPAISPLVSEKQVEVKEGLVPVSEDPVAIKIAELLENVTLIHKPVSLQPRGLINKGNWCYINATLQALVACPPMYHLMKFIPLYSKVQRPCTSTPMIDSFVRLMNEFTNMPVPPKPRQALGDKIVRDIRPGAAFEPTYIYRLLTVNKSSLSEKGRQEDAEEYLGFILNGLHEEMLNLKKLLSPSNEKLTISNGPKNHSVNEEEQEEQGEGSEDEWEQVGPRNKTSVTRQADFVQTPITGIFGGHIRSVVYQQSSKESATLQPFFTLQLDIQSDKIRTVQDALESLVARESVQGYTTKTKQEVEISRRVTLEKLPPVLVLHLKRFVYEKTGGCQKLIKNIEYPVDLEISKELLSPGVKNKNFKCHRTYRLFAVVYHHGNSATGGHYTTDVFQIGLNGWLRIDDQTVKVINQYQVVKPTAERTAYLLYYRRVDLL
Chain of USP16 (Q9Y5T5 whole entry, looked up): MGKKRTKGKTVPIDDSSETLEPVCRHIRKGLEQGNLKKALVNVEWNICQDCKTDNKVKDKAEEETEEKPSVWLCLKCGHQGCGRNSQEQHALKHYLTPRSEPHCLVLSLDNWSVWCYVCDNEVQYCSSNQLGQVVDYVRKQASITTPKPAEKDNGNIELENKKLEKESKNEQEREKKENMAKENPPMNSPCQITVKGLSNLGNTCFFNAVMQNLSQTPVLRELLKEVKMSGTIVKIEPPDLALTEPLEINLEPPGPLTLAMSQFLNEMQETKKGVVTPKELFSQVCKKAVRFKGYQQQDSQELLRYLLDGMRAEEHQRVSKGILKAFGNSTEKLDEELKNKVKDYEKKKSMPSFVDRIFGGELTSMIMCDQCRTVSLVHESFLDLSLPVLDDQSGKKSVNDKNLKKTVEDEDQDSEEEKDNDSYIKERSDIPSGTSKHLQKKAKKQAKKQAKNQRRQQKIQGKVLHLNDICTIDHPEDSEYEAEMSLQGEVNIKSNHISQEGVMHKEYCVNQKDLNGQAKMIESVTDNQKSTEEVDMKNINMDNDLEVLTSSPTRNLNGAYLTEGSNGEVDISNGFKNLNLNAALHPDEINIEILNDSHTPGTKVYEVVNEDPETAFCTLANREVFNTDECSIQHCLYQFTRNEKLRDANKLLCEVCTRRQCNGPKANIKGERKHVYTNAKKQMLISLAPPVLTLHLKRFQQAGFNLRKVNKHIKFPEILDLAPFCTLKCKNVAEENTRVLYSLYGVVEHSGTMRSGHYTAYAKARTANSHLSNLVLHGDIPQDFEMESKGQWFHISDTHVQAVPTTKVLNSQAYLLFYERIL
Chain of UCHL1 (P09936 whole entry, looked up): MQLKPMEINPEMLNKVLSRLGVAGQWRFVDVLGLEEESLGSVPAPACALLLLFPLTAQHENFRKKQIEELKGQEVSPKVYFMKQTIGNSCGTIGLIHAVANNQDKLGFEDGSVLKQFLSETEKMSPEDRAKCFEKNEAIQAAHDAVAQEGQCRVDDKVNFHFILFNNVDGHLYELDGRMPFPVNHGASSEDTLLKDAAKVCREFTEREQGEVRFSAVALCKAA

On to `Cc1ccccc1CN(C)C(=O)CCl`, for which the “log2 ratio of Biotin-Ahx-Ub-VS probe labelling” value (shortened to “log2 ratio”) in experiment [1] was -0.788; in experiment [2], -0.98; in [3], -0.0478; in [4], -0.18; in experiment [5], -1.98 (active); in experiment [6], -0.483. Also, the “log2 ratio” value in experiment [7] was -1.01 (active); in experiment [8] it was -0.154; in [9], -0.803; in [10], -0.62.
Consider `CC1(NC(=O)CCl)CCS(=O)(=O)C1` (stereo not given), for which the “log2 ratio” value in experiment [1] is -0.893; in experiment [2], -1.2 (active); in [3], -0.0055; in experiment [4], 0.0653; in [5] it was -2.03 (active); in [6], -0.392. In addition, the “log2 ratio” value in experiment [7] was -0.974; in [8], -0.235; in [9] it was -0.845; in experiment [10], 0.0352.
For the molecule `Cl.O=C(CCl)NC1(c2ncccn2)CCC1`, the “log2 ratio” value is 0.0771 in [1]; -0.227 in experiment [2]; -0.0462 in [3]; -0.289 in experiment [4]; -1.41 (active) in experiment [5]; 0.32 in experiment [6]. For the same molecule, the “log2 ratio” value in [7] was -0.0083; in experiment [8], 0.0419; in [9], 0.0327; in [10], 0.0942.
Take `NC(=O)C1CCCN(C(=O)CCl)C1` (stereo not given): the “log2 ratio” value in experiment [1] was 0.0096; in experiment [2] it was -0.633; in experiment [3] it was 0.0408; in experiment [4], -0.26; in [5], -1.4 (active); in [6] it was 0.133. Further, the “log2 ratio” value is 0.0623 in experiment [7], -0.05 in experiment [8], -0.0343 in experiment [9] and -0.387 in [10].
Take `N#Cc1ccc(CNC(=O)CCl)cc1`: the “log2 ratio” value was 0.025 in experiment [1]; -0.865 in experiment [2]; -0.187 in [3]; -0.28 in [4]; -1.19 (active) in experiment [5]; 0.183 in experiment [6]. In addition, the “log2 ratio” value in experiment [7] was -0.131; in experiment [8], -0.0787; in experiment [9], -0.145; in [10], 0.29.
Regarding `Cc1cnc2[nH]cc(CCNC(=O)CCl)c2c1`, the “log2 ratio” value in [1] is 0.00839; in [2], -0.562; in [3], -0.0916; in experiment [4] it was -0.297; in experiment [5] it was -0.85; in experiment [6], 0.0619. In addition, the “log2 ratio” value was -0.065 in [7], -0.0977 in experiment [8], -0.336 in experiment [9] and 0.0147 in experiment [10].
In the case of `Cc1ccc(C(=O)NCCNC(=O)CCl)cc1`, the “log2 ratio” value in [1] was -0.182; in experiment [2] it was -0.711; in experiment [3], -0.064; in [4] it was -0.134; in experiment [5], -1.75 (active); in [6], 0.104. For the same molecule, the “log2 ratio” value in experiment [7] was -0.144; in experiment [8], -0.111; in experiment [9], -0.0554; in experiment [10], -0.0901.
